Drawing on PubChem BioAssay (NCATS), this text covers Potency and outcome for eight compounds.

A number with no mark means an inactive call. Inconclusive results are not listed. Calls of active or inactive are those of the source. The call rests on the fitted dose curve; in most records, active means well fitted curve in the direction sought with a large enough effect; inconclusive means small, poorly fitted or top-dose-only effect, or another doubt; inactive means no such curve, though single readings can be large; an effect the other way counts as inactive or inconclusive.

In test [1] the target is Phospholipid hydroperoxide glutathione peroxidase GPX4 (Homo sapiens) (UniProt P36969). Kind of test: Primary qHTS Assay for Inhibitors of Recombinant Selenoprotein Glutathione Peroxidase 4 (GPX4) (AID 1845192). Further: nearly all actives have a fitted effect of over 65% in size. Put shortly: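 GR-coupled readout: 100 nM GR, 1 mM GSH, 0.5 mM NADPH; NADPH fluorescence (ex 340/em 450 nm) read at t=0 and after 15 min RT. GPX4 200 nM, preincubated 30 min with compound; substrate 0.5 mM CHP.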
Sequence of Phospholipid hydroperoxide glutathione peroxidase GPX4 (Homo sapiens) (P36969 whole entry, looked up): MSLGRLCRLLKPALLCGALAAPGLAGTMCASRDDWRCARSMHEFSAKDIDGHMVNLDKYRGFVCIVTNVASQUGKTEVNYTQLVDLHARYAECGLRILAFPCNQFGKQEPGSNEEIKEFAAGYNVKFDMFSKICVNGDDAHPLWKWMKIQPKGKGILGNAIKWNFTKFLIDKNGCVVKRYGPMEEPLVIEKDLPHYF

Test [2] in a line: Quantitative High-Throughput drug screen in 47 multiple myeloma cell lines against the NCATS MIPE library collection: FR4_PLB cell viability assay (AID 1918924; further: nearly all actives have a fitted effect of over 35% in size; further: potency means the concentration at half of the fitted maximal effect). Put shortly: (§1)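 Viability readout: CellTiter-Glo luminescence following 5 min room-temperature incubation with reagent. Prior exposure: 48 h, 37C, humidified 5% CO2, 500 cells per well.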
The nature of test [3]: Quantitative High-Throughput drug screen in 47 multiple myeloma cell lines against the NCATS MIPE library collection: Delta47_JCRB cell viability assay (AID 1918925; further: nearly all actives have a fitted effect of over 45% in size; further: potency means the concentration at half of the fitted maximal effect). The method in brief:
(§2)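 Inhibition of cell viability is measured here. Each line was plated at 500 cells per well, treated with MIPE 4.0 drugs, kept 48 hours at 37C, then assayed for ATP content by CellTiter-Glo luminescence.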

The nature of test [4]: Quantitative High-Throughput drug screen in 47 multiple myeloma cell lines against the NCATS MIPE library collection: EJM_DSMZ cell viability assay (AID 1918926; further: nearly all actives have a fitted effect of over 30% in size; further: potency means the concentration at half of the fitted maximal effect). The method in brief:
as §2

Test [5] in a line: Quantitative High-Throughput drug screen in 47 multiple myeloma cell lines against the NCATS MIPE library collection: AMO1_DSMZ cell viability assay (AID 1918927; further: nearly all actives have a fitted effect of over 30% in size; further: potency means the concentration at half of the fitted maximal effect). Put shortly: as §2
Test [6] in a line: Quantitative High-Throughput drug screen in 47 multiple myeloma cell lines against the NCATS MIPE library collection: ARP1_JJKsccF8 cell viability assay (AID 1918928; further: nearly all actives have a fitted effect of over 40% in size; further: potency means the concentration at half of the fitted maximal effect). Put shortly:
(§3)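 Myeloma cells at 500 per well in 1536-well format treated with MIPE 4.0 library by pin transfer for 48 h at 37C, 5% CO2. Viability from ATP luminescence (CellTiter-Glo), normalized to DMSO (100%) and media-only (0%) wells.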

The nature of test [7]: Quantitative High-Throughput drug screen in 47 multiple myeloma cell lines against the NCATS MIPE library collection: ARD_JJKsccE7 cell viability assay (AID 1918929; further: potency means the concentration at half of the fitted maximal effect). The method in brief:
as §2

A short description of test [8]: Quantitative High-Throughput drug screen in 47 multiple myeloma cell lines against the NCATS MIPE library collection: Karpas620_DSMZ cell viability assay (AID 1918959). Further: nearly all actives have a fitted effect of over 30% in size. Further: potency means the concentration at half of the fitted maximal effect. The method in brief:
as §1

Test [9] is described as follows: Quantitative High-Throughput drug screen in 47 multiple myeloma cell lines against the NCATS MIPE library collection: KMM1_JCRB cell viability assay (AID 1918960). Further: nearly all actives have a fitted effect of over 30% in size. Further: potency means the concentration at half of the fitted maximal effect. The method in brief:
as §3

Test [10] can be described thus: Quantitative High-Throughput drug screen in 47 multiple myeloma cell lines against the NCATS MIPE library collection: KHM11_PLB cell viability assay (AID 1918962). Further: nearly all actives have a fitted effect of over 35% in size. Further: potency means the concentration at half of the fitted maximal effect. Put shortly: as §1
Test [11] in a line: Quantitative High-Throughput drug screen in 47 multiple myeloma cell lines against the NCATS MIPE library collection: JIM3_ECACC cell viability assay (AID 1918963; further: nearly all actives have a fitted effect of over 35% in size; further: potency means the concentration at half of the fitted maximal effect). The method in brief: as §1
Test [12] can be described thus: Quantitative High-Throughput drug screen in 47 multiple myeloma cell lines against the NCATS MIPE library collection: INA6_PLB cell viability assay (AID 1918965; further: nearly all actives have a fitted effect of over 55% in size; further: potency means the concentration at half of the fitted maximal effect). Put shortly:
(§4)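 Approved and investigational drugs from MIPE 4.0 were added by pin tool to 500 cells per well. After 48 hours at 37C, ATP-based CellTiter-Glo luminescence indicated remaining viability.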

Test [13] in a line: Quantitative High-Throughput drug screen in 47 multiple myeloma cell lines against the NCATS MIPE library collection: JJN3_DSMZ cell viability assay (AID 1918966; further: nearly all actives have a fitted effect of over 50% in size; further: potency means the concentration at half of the fitted maximal effect). The method in brief:
as §2

Test [14] is described as follows: Quantitative High-Throughput drug screen in 47 multiple myeloma cell lines against the NCATS MIPE library collection: H1112_PLB cell viability assay (AID 1918967; further: nearly all actives have a fitted effect of over 30% in size; further: potency means the concentration at half of the fitted maximal effect). Put shortly: as §2
The nature of test [15]: Primary fluorescence-based thiol-reactive (MSTI) qHTS assay for identification of artifact compounds. (AID 1845221).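 Further: thiol-reactive compounds lower the probe fluorescence signal; nearly all actives have a fitted effect of over 65% in size.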 The method in brief: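 MSTI probe at 4 uM final in 2% DMSO/PBS pH 7.4; compounds, 1 h at room temperature in dark. Fluorescence Ex/Em 525/598 nm, normalised to Acetyl-MSTI and MSTI, fitted to 4-parameter Hill.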
(qHTS replaces the single test concentration by a dilution series.)

Test [16] has as its system Nanoluciferase (engineered Oplophorus gracilirostris luciferase). Kind of test: Primary Nanoluciferase (NLuc) qHTS assay for identification of artifact compounds. (AID 1845222).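 Further: NLuc secreted into diluted conditioned medium of S16 cells.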 The method in brief:
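Concentration-response data were obtained by luminescence after 5 min with Nano-Glo substrate at 1:100. The enzyme was diluted S16 NLuc-expressing cell medium, preincubated with compound for 15 min at RT. Curves were fitted with a 4-parameter Hill model.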

Test [17] in a line: Primary redox qHTS assay for identification of artifact compounds. (AID 1845223). Put shortly:
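Amplex Red (25 uM) and HRP (250 mU/mL) in HBSS, with compounds for 15 min, then 250 uM DTT for 30 min, room temperature, dark. Fluorescence 525/598 nm read; normalized to DMSO and 10 uM DA3003; Hill fit.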

Test [18] has as its target Luciferin 4-monooxygenase (Photinus pyralis) (UniProt P08659). Kind of test: Primary firefly luciferase (FLuc) qHTS assay for identification of artifact compounds. (AID 1845220). Further: nearly all actives have a fitted effect of over 60% in size. Put shortly:
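Reaction readout was CCD-imaged luminescence, taken 5 min after adding 10 nM purified firefly enzyme to compound-treated wells holding 10 uM luciferin and ATP in pH 7.6 buffer.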

Test [19] is described as follows: Quantitative High-Throughput drug screen in 47 multiple myeloma cell lines against the NCATS MIPE library collection: Karpas417_ECACC cell viability assay (AID 1918961). Further: potency means the concentration at half of the fitted maximal effect. Conditions: Karpas417 myeloma viability, CellTiter-Glo ATP luminescence, 48 h; viability (% of DMSO): at 45.8 µM (top of the series). The method in brief:
as §4
On the technique in general: In ATP-based viability assays light output follows the ATP content of the culture.

Test [20] is described as follows: Quantitative High-Throughput drug screen in 47 multiple myeloma cell lines against the NCATS MIPE library collection: JIM1_ECACC cell viability assay (AID 1918964; further: potency means the concentration at half of the fitted maximal effect). The method in brief: as §2

For `CC[C@H](C)C(=O)O[C@H]1C[C@H](O)C=C2C=C[C@H](C)[C@H](CC[C@@H](O)C[C@@H](O)CC(=O)O)[C@H]21`, the Potency entry in test [1], in test [2], in test [3], in test [4], in [5] and in test [6] was “inactive” in each case. Besides, the Potency entry in test [7], in test [8], in [9], in test [10], in [11] and in test [12] was “inactive” in each case. For the same compound, the Potency result in test [13] and in test [14] was “inactive” each time.
Consider `Cc1ccc(NC(=O)c2ccc(CN3CCN(C)CC3)cc2)cc1Nc1nc(-c2cccnc2)cs1`, for which the Potency result in [1] is “inactive”. Further, the Potency in [2] was 20.9 µM (active); in test [3], 6.62 µM (active); in test [5], 18.7 µM (active); in test [6] it was 23.5 µM (active); in test [7] it was 23.5 µM (active); in test [9] it was 16.6 µM (active). For the same compound, the Potency is 7.43 µM (active) in test [10], 14.8 µM (active) in test [11], 5.26 µM (active) in test [12] and 16.6 µM (active) in test [13].
`Cc1cc(C(C)Nc2ccccc2)c2nc(N3CCOCC3)cc(=O)n2c1` (stereo not given): the Potency result in [1], in [15], in [16] and in test [13] was “inactive” throughout. Further, the compound was classed as inactive in test [17]. The Potency in test [3] is 9.35 µM (active); in test [5], 18.7 µM (active); in test [10], 1.48 µM (active); in test [11], 14.8 µM (active); in test [12] it was 18.7 µM (active).
With `CN1C(=O)C(Cc2c[nH]c3ccccc23)NC1=S` (stereo not given), the Potency result in test [1], in [18], in test [16], in test [2], in test [3] and in test [4] was “inactive” each time. Also, the Potency result in test [5], in test [6], in [7], in [8], in [9] and in [12] was “inactive” throughout. Further, the Potency entry in test [13] and in [14] was “inactive” each time. Moreover, the result in test [17] was inactive.
Take `COc1nc(C)cnc1NS(=O)(=O)c1cccnc1-c1ccc(-c2nnco2)cc1`: the Potency result in test [1], in [18], in test [16], in test [2], in [4] and in test [5] was “inactive” in each case. The Potency entry in test [11], in test [12] and in test [14] was “inactive” in each case. The outcome in [17] was inactive. For the same compound, the Potency in test [13] is 1.87 µM (active).
Take `O=C(Nc1ccc(OC(F)(F)F)cc1)c1sccc1NCc1ccnc2ccccc12`: the Potency entry in [1], in [15], in [16] and in test [10] was “inactive” each time. Besides, the call in [17] was inactive. Moreover, the Potency in test [2] is 4.69 µM (active); in test [3] it was 5.26 µM (active); in test [8] it was 4.69 µM (active); in [13], 9.35 µM (active).
Take `c1ccc(CNc2nc(N3CCOc4ccccc43)nc3c2CCCC3)cc1`: the Potency result in test [1], in test [18], in test [16], in test [2], in test [4] and in test [13] was “inactive” each time. Also, the Potency result in [14] was “inactive”. For the same compound, in test [17], the compound was called inactive. Further, the Potency in test [5] is 16.6 µM (active); in test [7], 20.9 µM (active).
For `CCC(C)SSc1ncc[nH]1` (stereo not given), in test [1], the Potency entry is “inactive”. Further, the Potency in test [2] is 16.6 µM (active); in test [3] it was 10.5 µM (active); in test [4], 13.2 µM (active); in test [5], 9.35 µM (active); in test [7] it was 5.26 µM (active); in test [8], 4.69 µM (active). In addition, the Potency in [9] is 3.32 µM (active); in test [19] it was 2.35 µM (active); in [10] it was 13.2 µM (active); in test [11], 14.8 µM (active); in [20] it was 5.9 µM (active); in test [12] it was 4.69 µM (active). Moreover, the Potency in test [13] was 4.69 µM (active); in test [14], 5.26 µM (active).
